Compound activity: PubChem BioAssay, National Center for Advancing Translational Sciences (NCATS)
Only some compounds are listed: those with a hit (about 2.7% of all), similar ones and a draw of the others.
IDH1 R132H inh: human IDH1 R132H inhibition; IDH1-R132H enzyme, NADPH consumption, diaphorase/resazurin fluorescence; Potency, µM (doses to about 76.6 µM), most hits filed as inhibitors; O75874; AID 602179; 0.093% of 390,000 active; further: nearly all actives have a fitted effect of over 65% in size
Target sequence (O75874 whole entry R132H, stated change not applied): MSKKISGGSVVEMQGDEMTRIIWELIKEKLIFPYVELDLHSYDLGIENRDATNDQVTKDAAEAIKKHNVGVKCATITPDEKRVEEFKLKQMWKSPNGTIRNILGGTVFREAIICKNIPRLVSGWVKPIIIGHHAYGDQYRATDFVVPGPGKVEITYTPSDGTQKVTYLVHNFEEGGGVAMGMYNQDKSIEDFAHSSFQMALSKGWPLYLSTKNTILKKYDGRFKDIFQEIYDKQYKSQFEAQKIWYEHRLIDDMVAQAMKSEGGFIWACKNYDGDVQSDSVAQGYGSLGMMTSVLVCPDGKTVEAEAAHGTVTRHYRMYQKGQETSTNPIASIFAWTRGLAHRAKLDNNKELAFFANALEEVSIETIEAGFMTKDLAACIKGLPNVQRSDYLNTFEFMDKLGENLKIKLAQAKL
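IDH1-R132H (0.5 ug/mL dispensed) in pH 7.5 Tris buffer was preincubated 30 min with compound, then given a substrate mix of 0.016 mM NADPH and 2 mM alpha-KG for 80 min at room temperature; remaining NADPH was read by diaphorase/resazurin fluorescence.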
Nrf2 inh: blocks Nrf2 signaling; A549 ARE-Fluc reporter, luciferase luminescence, 18-24 h; Potency, µM (series often up to 46 µM), most hits filed as inhibitors; 2.1% of 360,000 active; AID 504444; further: nearly all actives have a fitted effect of over 60% in size
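Two sequential reads on A549 ARE_Fluc cells exposed to compound for 18-24 h: a CellTiter-Fluor fluorescence read for viability, then a luciferase luminescence read for Nrf2/ARE activity.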
LDHA block: inhibitors of human lactate dehydrogenase A; activity change, % (values are at about 110 or 230 µM); AID 1347041; P00338; 0.15% of 480,000 active; purified LDHA, NADH/diaphorase-resazurin fluorescence; stronger effect = lower value; in the data active means activity change below about -30%; inconclusive means mostly about -25% to -30%
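Remaining NADH was detected by diaphorase (0.133 mg/mL) converting 37 µM resazurin to fluorescent resorufin, read at 0 and 20 minutes. The preceding 5-minute room-temperature reaction used 2 nM LDHA, 0.2 mM sodium pyruvate and 0.06 mM NADH at pH 7.4.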
A549 viability: kills or reduces viability of A549 cells in Nrf2 counter-screen | A549 ARE-Fluc cells, CellTiter-Fluor viability, 18-24 h | 0.16% of 390,000 active | Potency, µM (titrated, usually from 46 µM), hits mostly inhibitors
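A549 ARE-Fluc cells in 5% FBS OPTI-MEM, 5000 cells/well, rested 2 h then exposed to compounds in concentration-response for 18-24 h at 37 °C. Viability by CellTiter-Fluor fluorescence (Ex 405/Em 525) after 30 min; luciferase luminescence (BugLite, 15 min, RT) read afterwards.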
Nrf2 activator: Nrf2 pathway activation; AREc32 ARE-luciferase reporter (MCF7-derived line), luminescence, 24 h; Potency, µM (top dose mostly 46.1 µM), hits mostly activators; 0.31% of 410,000 active; further: nearly all actives have a fitted effect of over 65% in size
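ARE activation measured as luciferase luminescence (Steady-Glo, 30 min RT) in AREc32_Fluc cells after 24 hr compound exposure at 37 deg C, 5% CO2; cells seeded overnight at 1000/well in OPTI-MEM, 5% FBS.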
ALOX12 inh: blocks human arachidonate 12S-lipoxygenase; AID 1671190; 1.1% of 580,000 active; P18054; Potency, µM (highest dose often 108 µM), hits mostly inhibitors; purified 12hLO, xylenol orange hydroperoxide absorbance
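Purified human 12hLO at 150 nM in 25 mM Hepes, 0.01% Triton X-100, pH 7.0, preincubated 15 min at room temperature with compound. Reaction started with 40 uM arachidonic acid, 30 min at room temperature. Hydroperoxide measured by Fe-xylenol orange, 573/405 nm absorbance ratio.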
Numbers stand for hits; – = inactive; ? = inconclusive; · = not tested or not shown; [ ] = remark or other dose. Unless noted, the call rests on the fitted dose curve; in most records, active means well fitted curve in the direction sought with a large enough effect; inconclusive means small, poorly fitted or top-dose-only effect, or another doubt; inactive means no such curve, though single readings can be large; an effect the other way counts as inactive or inconclusive.

SMILES	IDH1 R132H inh	Nrf2 inh	LDHA block	A549 viability	Nrf2 activator	ALOX12 inh
C#Cc1ccc([C@H]2C=C(C(=O)O)O[C@@H](OCc3ccc(CO)cc3)C2)cc1	–	–	–	–	–	45µM
COc1ccc(-c2cc(NC=O)c3ncc(-c4ccc(OC)c(OC)c4)n3c2)c(OC)c1	·	·	–	·	–	56µM
O=C(COc1ccc(S(=O)(=O)N2CCOCC2)cc1)Nc1ccc(Br)cc1	–	?	–	–	–	–
COc1ccccc1CNC(=O)c1ncoc1-c1cccs1	·	·	–	·	·	?
CCN(CC)c1ccc(S(=O)(=O)N2CCOCC2)cc1NC(=O)CNCc1cccc(Cl)c1	–	26µM	–	?	–	?
Oc1ccc(CNc2ccc(F)cc2F)c2cccnc12	·	10.3µM	–	–	·	·
C=C1C(=O)O[C@@H]2[C@H]1[C@@H](OC(=O)/C(C)=C/C)C/C(C)=C\C(=O)/C=C(\C)[C@@H]2O	–	21µM	–	?	?	–
Cc1nn(Cc2ccc(Cl)c(Cl)c2)c(C)c1NC(=O)c1sc2ccccc2c1Cl	–	15µM	–	–	–	–
C/C(=N\NC(=O)C1COc2ccccc2O1)c1ccccn1 (stereo not drawn)	–	9.2µM	–	?	?	–
CC(=O)C1=C(C)NC(SCC(=O)c2ccccc2)=C(C#N)C1CC(C)C (stereo not drawn)	–	–	–	–	–	7.94µM
Nc1cccc(-c2ccc(Cl)c(Cl)c2)c1	·	·	–	·	·	?
COc1cccc([S+](=O)([O-])N2CCn3c(nn(-c4ccc(Cl)cc4)c3=O)C2)c1	·	·	·	·	·	–[6.33 µM]
N#C/C(=C/c1cccc(O)c1)C(=O)c1c[nH]c2cc(F)ccc12	·	·	–	·	·	16µM
Fc1cccc(Cl)c1Cn1nnc2c(NCc3ccncc3)ncnc21	–	23.1µM	–	–	–	–
CNc1c(NC(=O)CCc2ccccc2)c(=O)oc2ccccc12	·	·	–	·	·	–
CCCC(=O)Nc1ccc(CNCc2ccc(F)c(Br)c2)cc1	·	·	–	·	·	–
O=C1C=CC(=O)N1c1ccc2ccccc2c1	–	–	–	–	–	40µM
N#Cc1nc(NCC(F)F)c2ncn(-c3cccc(Cl)c3)c2n1	·	20.6µM	–	?	·	·
Fc1ccc(CNC(=S)Nc2ccc3ccccc3c2)cc1	·	·	–	·	·	?
O=C(c1cc2ccccc2o1)c1cc(F)ccc1F	·	·	–	·	·	–
CC(=O)Nc1cc[n+](CC(=O)c2ccc(Cl)cc2)cc1	–	23µM	–	–	–	–
CCOC(=O)c1ccc(NC(=O)CCS(=O)(=O)c2ccc3c(c2)CC(C)N3C(=O)CC)cc1 (stereo not drawn)	·	·	–	·	·	–
CC1=C(C(=O)N(C(C)C)C(C)C)CC(CC(=O)NC2CCCCC2)C(=O)N1Cc1ccccc1 (stereo not drawn)	–	·	-34.0	·	–	–
Cc1cc(N2CCN(S(=O)(=O)c3ccc(Cl)cc3)CC2)c2ccccc2n1	–	20.6µM	–	–	–	–
O=C(NC1CCOC1)c1cc(COc2cccc(C(F)(F)F)c2)on1 (stereo not drawn)	–	–	–	–	–	–
SMILES	IDH1 R132H inh	Nrf2 inh	LDHA block	A549 viability	Nrf2 activator	ALOX12 inh
Cc1ccc(-c2nnc(SCC(=O)N/N=C/c3ccccc3C(=O)O)n2-c2ccccc2)cc1	·	·	·	·	·	–
NS(=O)(=O)c1cccc(NC(=O)c2cc(=O)c3ccccc3o2)c1	–	–	–	–	13µM	?
COc1cc(/C=C/c2ccc3cccc(O)c3n2)cc(OC)c1	·	·	–	·	·	?
CSc1ccccc1NC(=O)CSc1n[nH]c(C)c1[N+](=O)[O-]	–	–	–	–	–	?
COC(=O)CN1C(=O)N/C(=C/c2ccc(C)o2)C1=O	–	–	–	–	–	?
COc1cccc(C(=O)NC(=S)Nc2ccc(N(C)C)cc2)c1	–	–	–	–	–[9.22 µM]	45µM
COc1ccc(/C=C/c2ccccc2)cc1	·	·	–	·	·	–
CCOc1cc(COC(=O)c2ccc(S(=O)(=O)N3CCCC3)cc2)ccc1OC(F)F	·	·	–	·	·	?
CC(C)c1ccc(O)c(NC(=S)NC(=O)c2ccc3c(c2)OCO3)c1	–	–	–	–	–	12.6µM
COc1ccc(C2CC(=O)N3CN(C4CCCCC4)CSC3=C2C#N)c(OC)c1 (stereo not drawn)	–	–	–	–	–	40µM
Cc1ccccc1-c1nnc(SCC(=O)Nc2nncs2)n1C	·	·	–	·	·	–
CN1C(=O)/C(=C/c2ccccc2Cl)Sc2ccc(C(=O)N3CCCC3)cc21	–	–	–	–	–	–
CN(C)S(=O)(=O)c1cccc(C(=O)NCC2COc3ccccc3O2)c1 (stereo not drawn)	·	·	–	·	·	–
O=C(O)c1ccc(CSc2ccc(Cl)cc2)cc1	·	·	–	·	·	–
Cc1ccc(C(=NC(=O)c2cccs2)c2ccccc2)cc1	·	·	–	·	·	–
